Screen size: about 5,500 compounds; about 2,000 (36%) were called active. Another 18% or so got no clear call; they are omitted. No stated cut-off is given here; in the data, active means normalized growth mostly below about 0.91 (no sharp cut-off); inconclusive means no clear call, values can overlap the other calls; inactive means mostly above about 0.92. The list shows a part of the results.
Test: chemical genetic growth profiling, strain panel (AID 1159580);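 further: tested at 20 µM; growth read once vehicle control cultures reached saturation at 30 °C; 1 = growth at the plate median or of vehicle wells; lower values mean less growth of the strain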
Details: S. cerevisiae deletion strains, growth OD

Measured: normalized growth

COc1cc(-c2coc3cc(O)c(OC)c(O)c3c2=O)cc(O)c1OC
inactive: locus YHR030C, strain SLT2, active compounds read low 1.02 | locus YHR079C, strain IRE1, active compounds read low 1.03 | locus YJL095W, strain BCK1, active compounds read low 1.02 | locus YJR066W, strain TOR1, active compounds read low 0.969 | locus YLR113W, strain HOG1, active compounds read low 1.02 | locus YNL183C, strain NPR1, active compounds read low 1 | locus YOR231W, strain MKK1, active compounds read low 1.03 | locus YPL256C, strain CLN2, active compounds read low 1.07

Source: PubChem BioAssay AID1159580 (chemical genetic matrix, 2015)
